Assay outcomes from PubChem.
BioA inh: inhibitors of Mycobacterium tuberculosis BioA enzyme. purified M. tuberculosis BioA enzyme, plate reader. inhibition, % at 9.99 µM. 360,000 tested, 0.096% active; in the data active means inhibition above about 40%; inconclusive means no clear call, values can overlap the other calls
FadD28 binding: inhibitors of Mycobacterium tuberculosis FadD28 bisubstrate binding. FadD28 bisubstrate probe binding, fluorescence polarization. 360,000 tested, 0.22% active. AID 588549. inhibition, % at 12.5 µM; in the data active means inhibition above about 8.5%, passing the limit was not always enough; inconclusive means no clear call, values can overlap the other calls
Yp Topo-I inh: inhibitors of Yersinia pestis topoisomerase I | 360,000 tested, 0.064% active | AID 504884 | activity, % at 10 µM | Y. pestis Topo-I cleavage product accumulation, plate reader; in the data active means activity above about 50%, passing the limit was not always enough; inconclusive means no clear call, values can overlap the other calls
PrP UTR inh: inhibition of PrP 5' UTR reporter expression; cell-based PrP 5' UTR mRNA reporter, plate reader; inhibition, % (test concentration not listed); 340,000 tested, 0.35% active; AID 488862; in the data active means inhibition above about 52%
PfHsp40 rescue: restores yeast growth despite PfHsp40 toxicity; S. cerevisiae expressing PfHsp40, growth rescue, ATP luminescence; growth rescue, % at 12.5 µM; 340,000 tested, 0.68% active; AID 504582; in the data active means growth rescue above about 28%, passing the limit was not always enough; inconclusive means no clear call, values can overlap the other calls;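 further: yeast W303a lacking pdr1 and pdr3 grown in galactose medium; growth measured after three days at 30 °C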
Numbers stand for hits; . = inactive; ? = inconclusive; / = no result given. Shown are actives, neighbours in structure and some others; about 1.1% of the full set was active somewhere.

SMILES	BioA inh	FadD28 binding	Yp Topo-I inh	PrP UTR inh	PfHsp40 rescue
Cc1ccnc2nc(C(=O)NC3CCCc4ccccc43)nn12 (configuration not stated)	/	.	.	.	147
COc1ccc(NC(=O)Nc2ccc3c(c2)C(=O)N([C@@H](C)CO)C[C@H](C)[C@@H](CN(C)S(=O)(=O)c2ccc(F)cc2)O3)cc1	.	/	/	/	/
CC(C(=O)Nc1ccc(F)c(F)c1F)N(C)CC(=O)Nc1ccccc1Br (configuration not stated)	.	.	.	.	.
O=C(CN1C(=O)NC2(CCOc3ccccc32)C1=O)c1ccc(Cl)cc1 (configuration not stated)	.	16	.	.	.
C/C(=N/NS(=O)(=O)c1ccc(Br)cc1)c1ccc(C)o1	/	.	.	.	.
O=C(O)c1nn(CCOc2cccc(Br)c2)c(=O)c2ccccc12	.	.	52	.	.
C[C@@H]1CN([C@H](C)CO)C(=O)c2cc(C#CC3(O)CCCC3)cnc2O[C@@H]1CN(C)CC1CC1	.	/	/	/	/
O=c1[nH]c(CN2CCN(c3ccc(O)cc3)CC2)nc2scc(-c3ccc(Cl)cc3)c12	/	.	.	.	.
O=C(Nc1cccnc1)c1ccc2ccccc2c1O	.	.	.	.	173
O=C(O)c1ccc2c(c1)C1C=CCC1C(c1cc3c(cc1Br)OCO3)N2 (configuration not stated)	/	.	.	.	65
COc1ccc(C2C(C(C)=O)=C(C)N=c3s/c(=C\c4ccco4)c(=O)n32)c(OC)c1 (configuration not stated)	.	.	.	.	.
CCCCCC/C(=N/O)c1ccccn1	.	.	.	.	161.9
C[C@H](CO)N1C[C@H](C)[C@H](CN(C)C(=O)CN(C)C)Oc2cc(C3=CCCC3)ccc2S1(=O)=O	.	/	/	/	/
COc1ccccc1C#Cc1cnc2c(c1)C(=O)N([C@@H](C)CO)C[C@@H](C)[C@@H](CN(C)S(=O)(=O)c1cn(C)cn1)O2	.	/	/	/	/
Cc1ccc(C(=O)NCCSCc2ccc(Cl)cc2Cl)cc1[N+](=O)[O-]	/	16.9	.	.	.
COc1ccc(OCC(=O)Nc2ccc(C(=O)Nc3ccccc3C(=O)O)cc2)cc1	.	.	.	.	.
C[C@H](CO)N1C[C@H](C)[C@@H](CN(C)C(=O)Cc2ccccc2)OCCCC[C@H](C)Oc2ccc(NS(=O)(=O)c3cn(C)cn3)cc2C1=O	.	/	/	/	/
Cc1ccc(NC(=O)CSc2ccc(-c3ccccn3)nn2)cc1	/	.	.	.	103
CCCNC(=O)N1C[C@@H](C)[C@@H](OC)CN(C)C(=O)c2ccc(NC(=O)CC)cc2OC[C@H]1C	.	/	/	/	/
Brc1ccc(N/N=C(/N=Nc2nn[nH]n2)c2ccccc2)cc1	/	13	.	.	.
COc1ccc(CN(C)C[C@@H]2OCCCC[C@@H](C)Oc3ccc(NC(=O)Cc4ccccc4)cc3C(=O)N([C@H](C)CO)C[C@@H]2C)cc1	.	/	/	/	/
CCCCCCCCCCCCC/C=C/[C@@H](O)[C@@H](N)CO	.	33	.	.	.
NC(CSC(c1ccccc1)(c1ccccc1)c1ccccc1)C(=O)O (configuration not stated)	/	.	.	.	.
O=C(COC(=O)Cc1ccsc1)NNC(=O)c1ccccc1	.	.	.	.	.
COCCNC(=O)C[C@@H]1C[C@@H]2c3cc(NC(=O)Nc4ccccc4F)ccc3O[C@@H]2[C@@H](CO)O1	.	/	/	/	/
SMILES	BioA inh	FadD28 binding	Yp Topo-I inh	PrP UTR inh	PfHsp40 rescue
CCCNC(=O)C[C@H]1C[C@H]2c3cc(NC(=O)Nc4ccccc4F)ccc3O[C@H]2[C@H](CO)O1	.	/	/	/	/
COc1cccc(S(=O)(=O)Nc2ccc3c(c2)[C@H]2C[C@H](CC(=O)N4CCCCC4)O[C@H](CO)[C@H]2O3)c1	.	/	/	/	/
C[C@H]1CN([C@@H](C)CO)C(=O)c2cccc(NC(=O)Nc3ccc(C(F)(F)F)cc3)c2O[C@H]1CN(C)C(=O)Nc1ccc2c(c1)OCO2	.	/	/	/	/
COc1ccc(-c2nnn(CC(=O)NCc3ccc4c(c3)OCO4)n2)cc1OC	/	.	.	.	.
COc1ccc(CCNc2nc(C)c(C(C)=O)s2)cc1OC	81	.	.	.	.
CCCCN(C)S(=O)(=O)c1cc(Br)cc2c1N(C(=O)C1CC1)CC2	.	.	.	.	132
O=C1NC(=O)N(Cc2ccc(F)cc2)C(=O)/C1=C\c1ccoc1	.	11	.	.	.
O=C(O)c1ccccc1N/N=C\c1ccnc2ccccc12	/	11	.	.	.
COc1ccc(NC(=O)C2CCCN(S(=O)(=O)c3ccc4[nH]c(=O)ccc4c3)C2)cc1 (configuration not stated)	.	.	.	.	.
CCc1ccc(C(=O)Nc2ccc(OC)c(S(=O)(=O)N3CCOCC3)c2)cc1	/	.	.	.	.
CN(C)c1ccc(Cc2cc3c(O)ccc(O)c3cc(Cc3ccc(N(C)C)cc3)c2=O)cc1	/	11	.	.	.
O=C(NN=C(c1ccccc1)c1ccccn1)c1ccccc1	/	.	.	.	44
CCOC(=O)c1ccc(NC(=S)N(Cc2cccnc2)Cc2ccco2)cc1	.	.	.	.	388.7
CCCNC(=O)Nc1ccc2c(c1)C(=O)N(C)C[C@@H](OC)[C@H](C)CN(Cc1cncnc1)[C@H](C)CO2	.	/	/	/	/
CCOc1cc(S(=O)(=O)NC2CCCCC2)ccc1F	.	.	.	.	89
C[C@@H]1CN([C@@H](C)CO)C(=O)c2cc(NC(=O)c3ccccc3)ccc2O[C@@H](C)CCCCO[C@@H]1CN(C)C(=O)Nc1cccc2ccccc12	.	/	/	/	/
COc1ccc(NC(=O)Nc2nc3c(s2)CCCC3)cc1	.	.	.	.	56
CCOC(=O)c1ccc(NC(=O)/C=C/c2cccs2)cc1	/	.	.	.	164.1
CC(NC(=O)c1ccccc1F)C12CC3CC(CC(C3)C1)C2 (configuration not stated)	.	.	.	.	.
CCCC#Cc1ccc2c(c1)O[C@@H](CN(C)C(=O)c1ccncc1)[C@@H](C)CN([C@H](C)CO)S2(=O)=O	.	/	/	/	/
Cc1ccc(NC(=S)N(C)Cc2cn(C)c3ccccc23)cc1	.	16	.	.	.
c1ccc(Oc2cccc(OCCCn3cncn3)c2)cc1	.	.	.	.	95
CCC(=O)c1c(O)n(C2CCCCCC2)c(=O)[nH]c1=O	.	.	.	.	80.7
S=C(NN=Cc1ccccn1)N(Cc1ccccn1)Cc1ccccn1	/	.	.	.	.
CC=Cc1ccc2n(c1=O)C[C@@H]1[C@@H](CO)[C@H](C(=O)NCCc3ccccc3)[C@H]2N1C (mixture of isomers)	.	/	/	/	/
O=C(CSc1nc2c(c(=O)n1-c1ccc(F)cc1)SCC2)N1CCCC1	.	.	.	.	.
CCN1/C(=C/c2sc(-c3ccccc3C)c[n+]2C)Sc2ccccc21	/	.	.	.	312
O=C(COC(=O)c1ccc(Cl)nc1)Nc1cc(S(=O)(=O)N2CCCCC2)ccc1Cl	.	.	.	.	173
